The values below come from ChEMBL document CHEMBL1157539, “Thousands of chemical starting points for antimalarial lead identification” (Nature, 2010).

The experiment relates to Plasmodium falciparum. Description: GSK_TCMDC: Inhibition of Plasmodium falciparum 3D7 in whole red blood cells, using parasite LDH activity as an index of growth. Test compounds present at 2uM. It is filed as functional.
What is called Inhibition is the change of the read-out against control, counted positive when it falls. A high value points to a response far below the control. As for `N=C(NCc1ccccc1)Nc1nc(-c2ccc(OCCCn3ccnc3)cc2)cs1`, the Inhibition is given as 100%.

The compound `Cl.N=C(N)Nc1ccc(OCCCCCOc2ccc(NC(=N)N)cc2Br)c(Br)c1` registered an Inhibition of 92%.

Regarding `CC(CO)(CO)NCc1cc2c3ccccc3c(CNC(C)(CO)CO)cc2c2ccccc12.CS(=O)(=O)O`, the Inhibition stood at 96%.

In the case of `CCN(CC)CCOc1ccc(C(O)(C#CC(O)(c2ccc(Br)cc2)c2ccc(OCCN(CC)CC)cc2)c2ccc(Br)cc2)cc1` (stereo not given), the Inhibition amounted to 99%.

Turning to `CC(=O)Nc1nc(C(=O)Nc2ccc(-c3cccc(-c4nc5cccc(C)c5[nH]4)c3)cc2)cs1`, the Inhibition came to 100%.

In turn, `O=C(O)C(F)(F)F.O=S(=O)(NC1CCCCN(Cc2ccccc2O)C1)c1ccc(C(F)(F)F)cc1` (stereo not given) returned an Inhibition of 84%.

Consider `CCCCCCCCCc1c(C)[nH]c2ccccc2c1=O`, for which the Inhibition turned out to be 97%.

As to `COc1ccc(C[C@H](N)C(=O)N[C@H]2[C@@H](O)[C@H](n3cnc4c(N(C)C)ncnc43)O[C@@H]2CO)cc1.Cl`, the Inhibition is recorded as 100%.

`CN1CCc2ccc(NC(=O)Nc3cccc([N+](=O)[O-])c3)cc2C1`: the Inhibition is listed as 87%.

Take `CO/C(=C\C=C\c1cc2cc(Cl)c(Cl)cc2[nH]1)C(=O)NCCCN(C)CCN(C)c1ccccc1`: the Inhibition is given as 96%.

As to `COc1ccc(-c2ccccc2OCCCNc2nc(NCCc3ccc(O)cc3)nc(N3CCNCC3)n2)cc1.O=C(O)C(F)(F)F`, the Inhibition is given as 99%.

`O=C(NC1CC1)c1cnc(N2CCN(Cc3c(F)cccc3Cl)CC2)c(Cl)c1.O=C(O)C(F)(F)F` came in with an Inhibition of 93%.

For `COc1cc(C(=O)NCCCN2CCN(c3cccc(Cl)c3)CC2)ccc1-c1nc2cc(Cl)c(F)cc2[nH]1`, the Inhibition came to 100%.

`CCCC(C)Nc1nc(C)cc(N[C@@H](CC(C)C)C(=O)NCc2ccc(C)cc2)n1.O=C(O)C(F)(F)F` (stereo not given in full) yielded an Inhibition of 98%.

In turn, `COc1ccc(CNCc2cccc(-c3ccc(-c4nc5ccccc5[nH]4)cc3)c2)cc1.O=C(O)C(F)(F)F` displayed an Inhibition of 100%.

For the compound `Cc1cc(C2CCN(CCCCNC(=O)c3ccc(-c4ccc(C(F)(F)F)cc4)cc3)CC2)c(C)cc1OCC#N`, the Inhibition was 100%.

Turning to `O=c1cc(NCCCNC2CCc3ccc(Cl)cc32)[nH]c2ccccc12` (stereo not given), the Inhibition was 92%.

`O=C(Nc1cccc(-c2ccc(-c3nc4cc(C(F)(F)F)ccc4[nH]3)cc2)c1)Nc1ccc(F)c(F)c1F` showed an Inhibition of 100%.

The compound `CCN(CC)S(=O)(=O)c1cc(-c2ccc(=O)n(CC(=O)c3ccc(C)cc3)n2)ccc1C` returned an Inhibition of 86%.

For the compound `CCCCCCCC/C=C\CCCCCCCC(=O)NCc1ccc(O)c(OC)c1` [OLVANIL], the Inhibition is given as 96%.

`Cc1cc(F)ccc1-c1nc(N(C)CCN(C)C(=O)N(C)c2ccccc2)nc2c1ccc(=O)n2-c1c(F)cccc1F.O=C(O)C(F)(F)F` gave an Inhibition of 87%.

For the compound `O=C(Nc1ccc(N2CCCN(Cc3cccc(F)c3)CC2)cc1)c1ccccc1.O=C(O)C(F)(F)F`, the Inhibition amounted to 95%.

For `Cc1cc(=NN=CC=Cc2ccccc2)c2ccccc2[nH]1`, the Inhibition is recorded as 100%.

Compound `O=C(C=Cc1ccc(Cl)c(Cl)c1)NCCCCCN1CCCC(CCCNC(=O)/C=C/c2ccccc2)C1` (stereo not given) displayed an Inhibition of 98%.

`Cc1nn(-c2ccccc2)c2sc(C(=O)N(CCCN(C)C)c3nc(-c4ccccc4)cs3)cc12.Cl` came in with an Inhibition of 95%.

In turn, `CC(=O)N1CCC(C(=O)Nc2ccc(-c3cccc(-c4nc5cccc(C)c5[nH]4)c3)cc2)CC1` returned an Inhibition of 84%.

In turn, `CC(=O)Oc1c(C2CCN(CCCCNC(=O)c3ccc(NC(=O)c4ccc(Cl)cc4)cc3)CC2)ccc2ccccc12` yielded an Inhibition of 100%.

`CC[C@H](C)CNC(=O)c1cncc(-c2ccc(CNCCOc3ccccc3)cc2)c1.O=C(O)C(F)(F)F` showed an Inhibition of 90%.

`CN(C)Cc1ccc(-c2cccc(Nc3nccc(NCC(O)c4ccccc4)n3)c2)cc1` (stereo not given): the Inhibition amounted to 100%.

Consider `N#Cc1ccc(N(CCOc2ccc3c(c2)CCC(=O)N3)Cc2ccccc2C(F)(F)F)cc1C(F)(F)F`, for which the Inhibition is 98%.

In the case of `Cc1ccccc1C1CCN(C2CCC(NC(=O)/C=C/c3cc(F)ccc3C(F)(F)F)CC2)CC1` (stereo not given), the Inhibition turned out to be 98%.

On to `COc1ccc2nccc([C@@H](O)CN3CCC(NCCOc4cc(F)cc(F)c4)CC3)c2c1.O=C(O)C(=O)O`, for which the Inhibition turned out to be 100%.

Turning to `Cc1onc(-c2ccccc2)c1C(=O)Nc1nc(-c2ccccn2)nc2ccsc12`, the Inhibition came out at 97%.

Compound `COc1ccc(-c2csc(C(=O)NC3CCC(N4CCC(c5ccccc5C)CC4)CC3)c2)cc1` (stereo not given) showed an Inhibition of 100%.

`COc1ccc(CNc2cc(C)nc3sc4c(c23)CCC2(C4)OCCO2)cc1` had an Inhibition of 96%.
